Measurements as given in PubChem BioAssay AID1986 (Sanford-Burnham Center for Chemical Genomics, 2009).
Screen size: about 290,000 compounds; about 890 (0.31%) were called active. Rule as the data show it: active = inhibition mostly above about 52% (no sharp cut-off); inactive = mostly below about 76%. The sample as a whole holds a higher share of actives than the screen did.

Experiment: inhibitors of HIV fusion peptide binding, primary screen, biochemical, uHTS, fluorescence dequenching (AID 1986)
Details: cell-free peptide binding, 30 min, stronger effect = higher value
[1] = measured here: repeat confirmation average inhibition, at 18.6 µM

SMILES	inhibition (at 20 µM)	inhibition [1]
COc1cc(NC(=O)C(C)Oc2ccccc2)ccc1NC(=O)COc1ccccc1 (centres undefined)	1.7% (inactive)	–
Cc1ccc(C(=O)O)cc1-c1ccc(/C=C2\SC(=O)N(CC(=O)Nc3ccc4c(c3)OCO4)C2=O)o1	69.1% (inactive)	25.2%
COC(=O)N=Nc1c(O)n(Cc2ccccc2)c2ccccc12	-1.9% (inactive)	–
CCc1nc(N[C@@H](CC(C)C)C(=O)O)c2oc3ccccc3c2n1	4.3% (inactive)	–
COC(=O)c1ccc(COc2ccc(/C=N/Nc3cccc(C(=O)O)c3)cc2)cc1	58.9% (active)	–
Cn1c(=O)n(C)c2cc(/C=N/NC(=O)c3ccncc3)ccc21	1.3% (inactive)	–
N#Cc1c(-c2cccc(Br)c2)cc(-c2ccco2)[nH]c1=O	81.5% (active)	–
Cc1oc2cc([N+](=O)[O-])c(O)c([N+](=O)[O-])c2c1C(=O)c1ccc(Cl)cc1	19.8% (inactive)	–
Cc1ccc(/C=C2/NC(=O)N(Cc3ccccc3)C2=O)s1	36.8% (inactive)	–
O=C(NCc1ccc(OC(F)(F)F)cc1)C1CC(c2cccc(F)c2)=NO1 (centres undefined)	0.2% (inactive)	–
O=C(O)CCCNc1cc(N2CCN(C(=O)c3ccco3)CC2)c2noc3c2c1C(=O)c1ccccc1-3	70% (active)	–
COc1ccc(NC(=O)c2cc(Br)ccc2Cl)c([N+](=O)[O-])c1	-0.4% (inactive)	–
O=C(Nc1ccccc1)OC1C2CCC1C(N1CCCCC1)CC2 (centres undefined)	1.6% (inactive)	–
O=C(Nc1sc2c(c1C(=O)O)CCC2)c1ccccc1	12.1% (inactive)	–
Cc1ccc(-c2cc(-c3ccco3)c3c(N)c(C(=O)NN)oc3n2)cc1	60.5% (inactive)	7.9%
COc1ccccc1-c1nc(S(=O)(=O)c2ccc(Cl)cc2)c(N(C)C)o1	0.1% (inactive)	–
CCC(=O)Nc1cc(Cl)ccc1C(=O)O	-0.2% (inactive)	–
CCOC(=O)c1c(NC(=O)N/N=C/c2ccc(O)c(OC)c2)sc(C(C)=O)c1C	-2.2% (inactive)	–
NC(=O)C1CCN(C(=O)COc2ccc3c4c(c(=O)oc3c2)CCCC4)CC1	-2.1% (inactive)	–
Cc1nc(NC2CCCCC2)c2nnn(Cc3ccccc3Cl)c2n1	0.5% (inactive)	–
CCC1=NN2C(=N)/C(=C\c3cccn3-c3ccc(C)c(C)c3)C(=O)N=C2S1	35.7% (inactive)	–
Cn1nc(C(F)(F)F)cc1-c1ccc(/C=C(\C#N)C(=O)c2ccccc2)s1	92% (active)	179%
CCOc1ccc(CC(=O)Nc2cc(=O)n(C)c(=O)n2C)cc1	1.4% (inactive)	–
Cc1nc(NC(=O)CSc2cc(C)c3ccccc3n2)c(Cl)cc1Cl	-0.4% (inactive)	–
C(=C\c1ccccc1)/CNn1cnnc1	-2.1% (inactive)	–
CCOC(=O)C1=C(C)N(CC)C(=S)NC1c1ccccc1OC(F)F (centres undefined)	-2% (inactive)	–
